# Data taken from PubChem BioAssay (NCI).
# The panel holds about 83,000 compounds, 20% with a hit somewhere; the sample as a whole holds those more often.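 Growth was measured after 48 h exposure to one concentration of compound in 96-well plates. Values under 10 count as active.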 Unmarked numbers belong to inactive results. Activity calls are given as the source filed them.
# What was measured:
# Test in all cases: NCI-60 one-dose screen, 48 h (100 = growth as untreated, 0 = no growth, -100 = all killed)
# Conditions in all cases: 10 µM unless noted
# T-47D breast = system: T-47D breast
# MDA-MB-435 melanoma = system: MDA-MB-435 melanoma
# SW-620 colon = system: SW-620 colon
# MCF7 breast = system: MCF7 breast
# HCT-116 colon = system: HCT-116 colon
# HCC-2998 colon = system: HCC-2998 colon
# KM12 colon = system: KM12 colon
# BT-549 breast = system: BT-549 breast
SMILES,growth (T-47D breast),growth (MDA-MB-435 melanoma),growth (SW-620 colon),growth (MCF7 breast),growth (HCT-116 colon),growth (HCC-2998 colon),growth (KM12 colon),growth (BT-549 breast)
COc1ccc2c(c1)c(/C=N/Nc1ccnc3cc(Cl)ccc13)cn2C,-64.1% (active),-92.9% (active),-76.6% (active),-80.2% (active),-82.3% (active),-86.3% (active),-78.1% (active),–
CCOC(=O)c1c(NC(=O)c2ccc(C(F)(F)F)cc2)sc2c(CN3CCN(C)CC3)c(O)ccc12,-35% (active),-61.5% (active),-71.2% (active),-79.5% (active),-92.5% (active),-74.9% (active),-21.2% (active),–
Brc1cc(-c2cc(-c3ccc4c(c3)OC=CO4)[nH]n2)cs1,62.1%,28.4%,82.1%,25.1%,84.1%,94.7%,64.2%,–
Oc1[nH]c2ccc(Cl)cc2c1N=Nc1nc(N=Nc2c(O)[nH]c3ccc(Cl)cc23)nc(N2CCCCC2)n1,81.5%,75.8%,15.5%,51.7%,23.9%,–,47.6%,122%
C#CCOc1cccc(/C(N)=N/C(N)=N/c2nc3ccccc3s2)c1,72.3%,104%,105%,74.2%,80.4%,–,78.7%,91.7%
CC(=C(c1ccc(OCCN2CCCC2)cc1)c1ccc(OCCN2CCCC2)cc1)c1ccc(Cl)cc1,-64.7% (active),-89.7% (active),-73.3% (active),-75% (active),-93.6% (active),-57.1% (active),-22.9% (active),–
O=C(CSc1nc2ccccc2c(=O)n1-c1ccc(S(=O)(=O)Nc2ccc(Cl)nn2)cc1)Nc1ccc(S(=O)(=O)Nc2ccc(Cl)nn2)cc1,98.1%,99.7%,98.4%,95.3%,105%,120%,99.4%,–
COc1ccc([C@H]2C(=O)N(c3cc(OC)c(OC)c(OC)c3)[C@@H]2c2ccc(OC)c(O)c2)cc1,90.5%,-6.94% (active),23.3%,14%,6.05% (active),–,12.4%,-28.2% (active)
O=C1C(N2CCN(c3ccccc3)CC2)=C(Cl)C(=O)c2ncccc21,-54.2% (active),-67% (active),-35% (active),-44.7% (active),-56.1% (active),97.8%,92.3%,–
O=c1c2cc(-c3ccc(F)cc3F)ccc2n(Nc2ccccc2)c(=O)n1-c1cccc(C(F)(F)F)c1,8.44% (active),5.62% (active),16%,4.02% (active),7.14% (active),14.7%,11.4%,–
COc1ccc(C2c3[nH]c4ccc(Cl)cc4c3CCN2c2oc(CO)nc2C#N)cc1 (stereo not drawn),43.1%,15.2%,32.9%,32%,32.1%,57%,23.4%,–
N#Cc1c(-c2ccc(Br)cc2)cc(-c2c[nH]c3ccccc23)nc1N,29.7%,0.353% (active),27.8%,18.5%,27.6%,60.3%,28%,–
Cn1c2nc3ccccc3c-2cc2ccccc21,37.4%,39.5%,28.3%,10.9%,22.1%,52.9%,31.8%,–
O=C(CSc1nnc(-c2ccc(Cl)cc2)n1-c1ccccc1)Nc1ccccc1Cl,45.7%,80.9%,51.6%,66.4%,12.1%,–,80%,53.8%
COc1ccc(-c2nc(C#N)c(N3CCC(S(=O)(=O)N4CCOCC4)CC3)o2)cc1,96.9%,99.3%,95.7%,90.7%,110%,–,97.1%,108%
COc1ccc(-c2cnc(NC(=O)CCCCCCNC(=O)C(O)(O)C(F)(F)F)s2)cc1,0.87% (active),5.55% (active),0.251% (active),7.73% (active),-9.91% (active),–,-47.8% (active),-11.9% (active)
Cc1ccc(C(=O)CSc2nnc(-c3ccc(-c4ccc(Cl)cc4)nc3C)o2)cc1,92.1%,103%,103%,81%,98.1%,103%,97.2%,–

SMILES,growth (T-47D breast),growth (MDA-MB-435 melanoma),growth (SW-620 colon),growth (MCF7 breast),growth (HCT-116 colon),growth (HCC-2998 colon),growth (KM12 colon),growth (BT-549 breast)
COc1ccc2sc(NC(=O)CCCCCCNC(=O)C(O)(O)C(F)(F)F)nc2c1,8.02% (active),1.37% (active),5.18% (active),9.01% (active),0.844% (active),-45.9% (active),-15.1% (active),–
O=S(=O)(Oc1ccc(-c2cn3ccsc3n2)cc1)c1cccc(C(F)(F)F)c1,103%,99.5%,97.4%,90.1%,104%,–,102%,119%
C=C(C)[C@@H]1CC[C@]2(C(=O)NC3CCCCC3)CC[C@]3(C)[C@H](CC[C@@H]4[C@@]5(C)CC[C@H](N)C(C)(C)[C@@H]5CC[C@]43C)[C@@H]12,80.6%,98%,75.4%,24.5%,7.83% (active),92.1%,95.8%,–
CC1=C(C)C(=O)C(Nc2ccc(C)cc2)=C(Br)C1=O,15.7%,103%,103%,76%,35.4%,104%,104%,–
Cn1c(SCC(=O)c2ccc(F)cc2)nc2ccccc2c1=O,62.5%,108%,108%,72.7%,89.1%,104%,98.1%,–
CCOC(=O)c1c(NC(=O)c2cccc(C(F)(F)F)c2)sc2c1CCC(=O)C2,17.8%,59.4%,13.8%,34.7%,12.3%,87%,32.2%,–
Cc1[nH]c(C(=O)Nc2ccc(S(=O)(=O)N3CCCCC3)cc2OCCOCCOCCOCCOCCOCCOCCOCCOCCOc2cc(S(=O)(=O)N3CCCCC3)ccc2NC(=O)c2[nH]c(C)c3c2CCCCC3=O)c2c1C(=O)CCCC2,7.19% (active),18%,37.6%,11%,-32.3% (active),-38.4% (active),29.1%,–
O=S1SC(c2ccccc2)=NN1c1cc(F)cc(F)c1 (stereo not drawn),1.86% (active),63.3%,59.2%,35.6%,16.5%,–,41.7%,7.34% (active)
O=C(CCCCCCN1CC(=O)N2[C@@H](C3CC3)c3[nH]c4ccccc4c3C[C@H]2C1=O)NO,66.1%,40.3%,61.2%,39.9%,33.4%,–,84.2%,104%
CCOC(=O)c1ccccc1NC1=C(Cl)C(=O)c2nc(C)ccc2C1=O,92.8%,111%,94.8%,87.5%,99.1%,97.2%,105%,–
CCCCCCNC(=O)Oc1ccc(/C(=C(/C)c2ccc(Cl)cc2)c2ccc(OCCN3CCCCCC3)cc2)cc1,48.2%,70%,22.4%,15.7%,30.9%,–,58.9%,101%
CCN(CC)S(=O)(=O)c1ccc(-c2nc(C(Cl)Cl)nc3cc(-c4ccc(F)cc4)nn23)cc1,28%,25.6%,23.5%,19.4%,28.6%,7.38% (active),9.84% (active),–
CC(C)=CCC[C@](C)(O)[C@H]1CC[C@]2(C)[C@@H]1CC[C@@H]1[C@@]3(C)CC[C@H](N)C(C)(C)[C@@H]3CC[C@]12C,107%,94.2%,8.73% (active),3.07% (active),-28.2% (active),63.3%,48.9%,–
Cn1ncc2ncc(-c3ccc4ncc(C#N)c(N5CCc6cc(F)c(Cl)cc65)c4c3)cc21,5.2% (active),27.1%,54.4%,9.79% (active),53.1%,–,52.5%,37.4%
CC(=O)OCCCCN1C=C/C(=C\C(=O)n2ccc3ccccc32)c2ccccc21,92.7%,106%,98.4%,90.4%,103%,–,97.7%,113%
NC(=O)c1c(NC(=O)c2ccc(C(F)(F)F)cc2)sc2c1CCC(=O)C2,-28.9% (active),-8.14% (active),-17.5% (active),5.66% (active),3.88% (active),32.3%,3.34% (active),–
CCOC(=O)C1=C(C)NC(C)=C(C(=O)OCc2ccccc2)C1c1cccc(C#N)c1 (stereo not drawn),27%,-10.4% (active),29.7%,21.2%,13.2%,–,25.5%,31.7%
